Screens as filed in PubChem.
Compounds with a hit are over-represented: about 2% of the library has one in this group of screens.
Ins promoter up: insulin promoter activators in MIN6 cells, imaging, high-content screening, mouse beta cells. z-score at 5 µM. 0.3% of 190,000 active. MIN6 insulin promoter-GFP reporter; hits give high values;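 active means z-score above 3 at 5 µM with at least 500 cells counted in the well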
Autophagy HCS: autophagy modulators in MEF cells, primary screen, imaging, high-content, MEF GFP-LC3; MEF GFP-LC3 puncta imaging; test concentration mostly 10 µM; calls only at 10 µM (by protocol); 0.98% of 190,000 active; AID 463193, 2010;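 active means percentage of spot-positive cells more than 3 SD above its plate mean, without a fluorescence outlier flag or 80% toxicity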
eIF4E 4G PPI: eIF4E–eIF4G protein interaction inhibitors, primary screen, biochemical, uHTS, TR-FRET, eIF4GI fragment; Eukaryotic translation initiation factor 4E (Mus musculus) + Eukaryotic translation …; TR-FRET eIF4E-eIF4GI(517-606) binding, 2 h; inhibition, % at 21.7 µM; 0.37% of 220,000 active; AID 782, 2007;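 active means inhibition above about 30%, limit read from the data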
PERK inh: block of dimerizer-induced PERK translation repression, primary screen, PERK inhibitor project, CHO PERK-DD cells, SEAP luminescence, HTS. Eukaryotic translation initiation factor 2-alpha kinase 3 (Homo sapiens), Q9NZJ5. CHO PERK-DD fusion, SEAP luminescence translation reporter. inhibition, % at 5.6 µM. 0.17% of 220,000 active. AID 1416, 2008;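 active means inhibition above the mean inhibition of all tested compounds plus 3 SD, set separately per screening campaign, cut at about 2.9% in these data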;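 further: PERK kinase domain activated by AP20187 dimerizer at 100 nM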
Target sequence (Q9NZJ5 whole entry, looked up, the tested form may be a part): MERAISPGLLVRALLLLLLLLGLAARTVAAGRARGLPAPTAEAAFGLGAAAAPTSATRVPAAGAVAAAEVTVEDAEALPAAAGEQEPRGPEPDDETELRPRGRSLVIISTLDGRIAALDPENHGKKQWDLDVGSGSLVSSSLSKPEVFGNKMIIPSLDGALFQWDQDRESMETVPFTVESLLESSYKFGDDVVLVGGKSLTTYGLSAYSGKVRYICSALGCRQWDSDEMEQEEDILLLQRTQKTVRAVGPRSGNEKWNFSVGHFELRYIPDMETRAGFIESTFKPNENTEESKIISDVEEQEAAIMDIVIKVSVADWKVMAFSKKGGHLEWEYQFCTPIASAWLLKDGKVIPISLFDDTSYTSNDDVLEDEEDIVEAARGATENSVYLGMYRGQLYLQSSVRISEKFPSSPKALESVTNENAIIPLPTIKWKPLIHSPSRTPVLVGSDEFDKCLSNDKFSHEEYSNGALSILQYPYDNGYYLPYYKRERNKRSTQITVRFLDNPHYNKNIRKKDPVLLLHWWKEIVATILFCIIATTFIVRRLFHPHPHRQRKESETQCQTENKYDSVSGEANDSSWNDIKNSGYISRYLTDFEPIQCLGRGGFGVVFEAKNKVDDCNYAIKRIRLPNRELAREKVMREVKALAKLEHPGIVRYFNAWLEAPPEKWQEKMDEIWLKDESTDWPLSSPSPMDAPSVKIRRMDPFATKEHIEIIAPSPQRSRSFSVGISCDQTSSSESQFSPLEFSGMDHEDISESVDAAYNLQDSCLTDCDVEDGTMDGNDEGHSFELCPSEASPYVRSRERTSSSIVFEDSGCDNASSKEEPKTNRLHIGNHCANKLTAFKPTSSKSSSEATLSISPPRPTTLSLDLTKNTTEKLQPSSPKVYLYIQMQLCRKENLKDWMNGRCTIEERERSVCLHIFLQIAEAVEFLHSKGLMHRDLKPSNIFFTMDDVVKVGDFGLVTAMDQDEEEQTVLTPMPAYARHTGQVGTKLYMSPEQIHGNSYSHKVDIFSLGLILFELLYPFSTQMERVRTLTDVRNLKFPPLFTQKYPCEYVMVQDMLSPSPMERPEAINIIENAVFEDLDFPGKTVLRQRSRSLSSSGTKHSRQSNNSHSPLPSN
INS promoter inh: inhibitors of insulin promoter-driven GFP, primary screen, imaging, TRM-6 cells (human fetal islet line), eGFP reporter, cell count. 0.9% of 130,000 active. reporter expression induced with tamoxifen. inhibition, % at 2 µM;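 active means inhibition above the mean plus 3 SD, with well images judged a real hit on visual review, cut at about 60% in these data, passing the limit was not always enough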
A number is an active result; - = inactive; . = no result given; + = active, no number.

SMILES | Ins promoter up | Autophagy HCS | eIF4E 4G PPI | PERK inh | INS promoter inh
CCOC(=O)c1sc2nc3c(SCCC#N)cc(C(=O)c4cc(F)ccc4O)cn3c(=O)c2c1C | - | - | - | - | -
N#C/C(=C\c1cccc(Oc2ccccc2)c1)C(=O)N1CCOCC1 | - | - | - | - | .
CCCCNC(=O)/C(=C/c1ccccc1)NC(C)=O | - | - | - | - | -
CCC(Sc1nc2cc3c(cc2c(=O)n1Cc1ccco1)OCO3)C(=O)NCCOC (centres undefined) | - | - | - | - | -
CN(C)CC(c1ccccc1)c1ccccc1 | - | . | - | 4.3 | .
COc1ccc(C)cc1NC(=O)CSc1nnc(CC(=O)Nc2ccccc2C)n1C | - | - | - | - | 67
CC(C)(C)c1ccc(OCCNC(=O)c2ncn[nH]2)cc1 | - | - | - | - | -
O=C(Cc1ccccc1)Nc1ccccc1N1CCN(c2ccccc2)CC1 | - | - | - | - | .
Nc1c(C(=O)NCCN2CCOCC2)c2nc3ccccc3nc2n1-c1ccc2c(c1)OCO2 | - | + | - | - | .
Cc1ccccc1/C=N/Nc1ncnc2nc[nH]c12 | - | . | - | - | .
O=C(NCCc1ccccc1)C1CCN(S(=O)(=O)c2ccc(-c3nn[nH]n3)cc2)CC1 | - | - | - | - | .
O=C(c1ccc([N+](=O)[O-])cc1)N(Cc1ccc(Br)cc1)N1C(=O)CCCC1=O | - | + | - | - | -
CCOC(=O)c1cn2c3c(c(F)c(F)cc3c1=O)SC(N1CCOCC1)=N2 | . | - | . | - | -
Nc1c(C(=O)NCCN2CCOCC2)c2nc3ccccc3nc2n1CCc1ccccc1F | - | + | - | - | .
Cc1ccc(-n2c(-c3ccc(Cl)cc3)c[n+]3c2CCC3)cc1 | - | . | 94 | - | .
O=C(C1CCN(Cc2cc(Cl)ccc2O)CC1)N1CCN(Cc2ccccc2)CC1 | - | - | 82 | - | .
CSc1nnnn1-c1ccc(C)c(Cl)c1 | - | - | - | - | -
CC1CN(C)C(C)c2c1oc1ccc([N+](=O)[O-])cc21 (centres undefined) | - | + | - | - | -
CCCNC(=O)Cn1c(-c2ccc(F)cc2)cc(C(=O)OCC)c1C | . | + | - | - | -
CSc1ccccc1C(=O)C1CCCN(C(=O)NC(C)C)C1 (centres undefined) | - | - | - | - | .
Cc1ccnc(NS(=O)(=O)c2cccs2)c1 | - | - | - | - | -
CC(/C=N/NC(=O)c1cccnc1)=C\c1ccccc1 | - | - | - | - | -
CCSc1nc(N)c2c(C)c(C)sc2n1 | . | - | - | - | 78
S=C1NCN(C2CCCCC2)CN1Cc1ccccc1 | - | - | - | - | .
O=C1OCC/C1=C\OCCCO/C=C1\CCOC1=O | . | . | 86 | - | .
SMILES | Ins promoter up | Autophagy HCS | eIF4E 4G PPI | PERK inh | INS promoter inh
COc1ccc(S(=O)(=O)N2CCOCC2)cc1NC(=O)CSc1n[nH]c(C(C)C)n1 | . | - | - | - | -
CCCn1c(CCC(=O)O)nc2cc(S(=O)(=O)N3CCCC3)ccc21 | - | . | - | - | .
O=C(CSc1nccc(-c2cccs2)n1)Nc1ccccc1 | - | . | - | - | .
COc1ccc2cc3cc(C(=O)NCCN4CCN(Cc5ccccc5)CC4)oc3nc2c1 | - | + | - | - | -
COc1cccc(OC)c1OCCN(C)C | 4 | - | - | - | 70
CCOC(=O)c1ccc(N=c2ssnc2Cl)cc1 | - | - | 38.8 | - | .
COc1cccc(OC)c1OCCNC(C)(C)C | - | - | - | - | .
Cc1ccnc(NS(=O)(=O)c2cc(C(F)(F)F)ccc2Cl)c1 | - | . | - | 3.4 | .
O=C(O)c1ccc(-c2ccc(/C=C3\NC(=O)N(Cc4ccc(Cl)cc4)C3=O)o2)cc1 | - | . | 33 | - | .
Cc1ccc([N+](=O)[O-])cc1N=C(c1ccc([N+](=O)[O-])cc1)N1CCOCC1 | - | - | - | - | -
CCOC(=O)c1c(C)cc(C)n2c1nc1ccccc12 | - | - | - | - | 75
